Bioassay records as filed in PubChem.
SRC1 inh = inhibitors of human steroid receptor coactivator 1 (SRC1) | Q15788 | HEK293 GAL4-SRC1 luciferase reporter, luminescence | inhibition, % at 3.6 µM | hit rate 0.12% among 360,000 | AID 588354;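 active = inhibition above the campaign mean plus 3 SD, with each screening campaign given its own cutoff, cut at about 60% in these data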
COUP-TFII inh = inhibitors of human COUP-TFII (NR2F2); HEK293T NGFI-A luciferase reporter, luminescence; inhibition, % at 8.6 µM; hit rate 0.7% among 370,000; AID 686940;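 active = inhibition above a per-plate cutoff, mean inhibition of test wells between control levels plus 3 SD, cut at about 38% in these data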;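 also: cells cotransfected with COUP-TFII expression vector driving the NGFI-A reporter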
Target sequence (P24468 whole entry, looked up): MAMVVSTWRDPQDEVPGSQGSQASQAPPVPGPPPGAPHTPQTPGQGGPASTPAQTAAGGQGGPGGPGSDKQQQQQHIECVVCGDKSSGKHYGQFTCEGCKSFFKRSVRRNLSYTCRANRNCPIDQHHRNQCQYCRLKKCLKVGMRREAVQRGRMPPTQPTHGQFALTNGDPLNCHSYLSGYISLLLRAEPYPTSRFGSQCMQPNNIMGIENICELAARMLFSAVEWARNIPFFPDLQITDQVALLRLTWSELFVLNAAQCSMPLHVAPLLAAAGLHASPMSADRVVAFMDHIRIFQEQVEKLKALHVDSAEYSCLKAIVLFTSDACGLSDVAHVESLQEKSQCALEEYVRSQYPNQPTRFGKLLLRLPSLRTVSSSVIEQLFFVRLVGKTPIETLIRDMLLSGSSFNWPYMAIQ
NR5A2 inv ag = suppresses constitutive activity of human LRH-1; O00482; inhibition, % at 3.6 µM; AID 602396; hit rate 0.13% among 360,000; HEK293T StAR-luciferase reporter, LRH-1 transfected, 24 h;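 active = inhibition above the mean inhibition of all tested compounds plus 3 SD, cut at about 73% in these data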
NCOA2 inhibitor = human SRC2 (NCOA2) inhibition | Q15596 | HEK293 GAL4-SRC2 luciferase reporter, luminescence | inhibition, % at 9 µM | hit rate 0.17% among 370,000;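 active = inhibition above the mean inhibition of all tested compounds plus 3 SD, set per campaign, cut at about 52% in these data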
Gli-Sufu antag = Gli-Sufu pathway antagonism. Sufu-KO-LIGHT fibroblasts, Gli luciferase reporter luminescence. inhibition, % at 5 µM. hit rate 0.74% among 340,000;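 active = inhibition above about 55%, limit read from the data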
SRC3 inh = inhibitors of human steroid receptor coactivator 3 (SRC3); Q9Y6Q9; inhibition, % at 3.6 µM; hit rate 0.17% among 360,000; HEK293 GAL4-SRC3 luciferase reporter, luminescence;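 active = inhibition above a per-campaign cutoff, the mean of all compounds plus 3 SD, cut at about 60% in these data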;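 also: higher means less SRC3-driven luciferase light from the GAL4 reporter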
Gal4-VP16 ctr = counter-screen for COUP-TFII antagonists: inhibitors of VP16. shares compounds with COUP-TFII inh. hit rate 25% among 2,500. inhibition, % at 8.5 µM. HEK293 Gal4-VP16 luciferase reporter, luminescence; in the data active = inhibition above about 13%
COUP-TFII conf = confirmation of human COUP-TFII (NR2F2) inhibitors; hit rate 45% among 2,500; HEK293 NGFI-A luciferase reporter, luminescence; AID 687008; shares compounds with COUP-TFII inh; inhibition, % at 8.5 µM;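 active = mean inhibition over three repeats above a set limit taken from the earlier primary screen, cut at about 38% in these data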
Hits are given with their value; . = inactive; / = no result given. The list is not random: actives were taken first. Their share in the collection is about 1.3%.

SMILES	SRC1 inh	COUP-TFII inh	NR5A2 inv ag	NCOA2 inhibitor	Gli-Sufu antag	SRC3 inh	Gal4-VP16 ctr	COUP-TFII conf
O=S1(=O)c2ccc(N3CCSCC3)cc2Oc2ccccc2CN1Cc1cn(Cc2cccc(F)c2)nn1	/	.	/	.	/	/	/	/
CN(C)S(=O)(=O)c1ccc(C(=O)Nc2nc(-c3cccs3)cs2)cc1	.	54	.	.	.	.	.	.
CC(C)(C)c1ccc(-c2noc(CCC(=O)Nc3cccnc3)n2)cc1	.	78	.	80	71	.	59	77
O=C(CN1C(=O)C(c2ccc(F)cc2)=NC12CCCC2)Nc1ccc(F)cc1	.	38.6	.	.	.	.	.	.
CCOC(=O)[C@]12CCCC=C1N(CCCOC)C(=O)[C@@H]2CC(=O)N1CCSCC1	/	.	/	.	/	/	/	/
Nc1ccc(OC(=O)Nc2ccc(O)cc2)cc1	.	44	.	77	.	.	36	.
CCOC(=O)[C@@]12CCCC3=C1N(CCC3)C(=O)[C@H]2CC(=O)NCc1cccc2ccccc12	/	.	/	.	/	/	/	/
CCCCCCCCCCCCN1CCSCCS1(=O)=O	/	.	/	.	/	/	/	/
CC1(C)N=C(N)N=C(N)N1c1ccc(CCCCc2ccccc2)cc1	.	70	80	.	/	.	28	62
Cc1ccc(C(=O)Nc2cnc3ccccc3c2)cc1	.	71.2	.	72.4	.	.	24.2	48.2
O=C(OC12CCCN(C1)/C(=C/c1cccnc1)C2)c1ccccc1 (stereo unspecified)	/	.	/	.	/	/	/	/
Cc1oc(-c2ccc(Cl)cc2)nc1CSCC(=O)NC1CCN(Cc2ccccc2)CC1	.	52.4	.	.	.	.	14.7	57.2
O=C(N/N=C\c1ccc([N+](=O)[O-])o1)C1COc2ccccc2O1 (stereo unspecified)	.	44	.	62	.	.	.	.
COc1ccccc1NC(=O)c1c(Nc2ccccc2C)sc(C(=O)Nc2cccc(Cl)c2)c1N	.	38	.	.	.	.	.	61
CCC(=O)N1CCc2cc(S(=O)(=O)CCC(=O)Nc3ccc(CC)cc3)ccc21	.	.	.	.	.	.	/	/
COc1ccc(-c2coc3c(C(=O)NCC4CCOCC4)cccc23)c(C)c1	.	42	.	.	/	.	.	.
O=C(NC1CCCCC1)c1n[nH]c2c1CCCCC2	.	50	.	57	.	.	.	.
COc1ccc(S[C@]2(C(=O)N3CCN(c4ncccn4)CC3)CC(=O)N(C(=O)/C=C/c3ccccc3)[C@@H]2c2ccc(OC)cc2)cc1	/	.	/	.	/	/	/	/
Cc1ccc(C(=O)CSc2nnc(-c3ccccn3)n2-c2ccccc2)cc1	/	.	/	.	/	/	/	/
CC1(C(=O)Nc2cccc(C#N)c2)CCN1C(=O)Cc1ccc(-c2ccccc2)cc1 (stereo unspecified)	.	52	.	.	/	.	.	.
COc1ccc(CN2CCC(CNC(=O)Nc3ccccc3)CC2)cc1	/	.	/	.	/	/	/	/
O=S(=O)(c1ccc(F)cc1)n1c(CN2CCOCC2)nc2ccccc21	/	.	/	.	/	/	/	/
COc1ccc(C2CC(=O)C(c3ccccc3C)=CN2Cc2ccccc2)cc1 (stereo unspecified)	/	.	/	.	/	/	/	/
CN(C(=O)CN1CCN(c2cc(-c3ccc(-c4ccccc4)cc3)ncn2)CC1)c1ccccc1	.	53.8	.	.	/	.	.	.
O=C1NC(=O)/C(=C/c2cccc([N+](=O)[O-])c2)N1	.	.	.	.	.	.	/	/
SMILES	SRC1 inh	COUP-TFII inh	NR5A2 inv ag	NCOA2 inhibitor	Gli-Sufu antag	SRC3 inh	Gal4-VP16 ctr	COUP-TFII conf
CC(C)NC(=O)CCn1nnc(-c2cccs2)n1	/	.	/	.	/	/	/	/
Oc1cccc2ccc(Nc3ccccn3)nc12	.	39	.	.	.	.	.	.
CN1/C(=C\C(=O)Nc2ccc(Cl)cc2)C(C)(C)c2ccccc21	.	.	.	.	.	.	/	/
COc1ccc(/C=C2\NC(=O)C(C=NCc3ccccc3)=C2O)cc1	.	.	.	.	.	.	/	/
C(=N\Nc1ccc2ccccc2n1)/c1ccc2c(c1)OCCO2	.	64	.	.	.	.	38	70
COc1ccc(-c2csc(NC(=O)C3CCN(c4ncnc5sc(C)c(C)c45)CC3)n2)cc1OC	79.3	56.2	.	.	72.4	.	.	87.5
COc1cc(/C=N/NC(N)=S)cc(Br)c1OCc1ccccc1F	.	52	.	.	.	.	24	51
COCCn1c(C)cc(C2=NNC(=Nc3ccc(Cl)cc3Cl)SC2)c1C	.	.	.	.	.	.	/	/
CCC(Sc1nc(=O)cc(N)n1-c1cccc(C)c1)C(=O)Nc1cc(C)on1 (stereo unspecified)	.	43	.	.	.	.	.	.
Cc1c(C(=O)NCc2ccc3c(c2)OCCO3)sc(=O)n1Cc1ccc(S(=O)(=O)N(C)C)cc1	.	45	.	.	/	.	.	.
COc1ccc(-c2csc(NC(=O)Cc3ccccc3F)n2)cc1OC	.	49	.	.	.	.	.	.
Cc1ccccc1CN1C(=O)c2ccccc2S1(=O)=O	.	.	.	.	.	.	/	/
O=C(NNC(=O)c1cccc(S(=O)(=O)N2CCc3ccccc32)c1)c1ccccc1	.	41	.	.	.	.	.	.
COc1cccc(CN2C(=O)C(C)N(C(=O)c3ccccc3)c3ccccc32)c1 (stereo unspecified)	.	54	.	.	.	.	.	.
Cc1c(C(=O)NCc2ccc(Cl)c(Cl)c2)sc(=O)n1Cc1ccc(S(C)(=O)=O)cc1	.	85	.	.	/	.	.	.
C[C@H]1[C@@H](NC(=O)/C=C/c2ccccc2)CC[C@@]23CCCN2C(=O)CCC[C@@H]13	/	.	/	/	/	/	/	/
Cc1c(CCC(=O)N[C@@H](CCCNC(N)=O)C(=O)O)c(=O)oc2cc3oc4c(c3cc12)CCCC4	.	53	.	68	.	.	29	.
